A number with no mark means an inactive call. No rule for the calls is given here.
Molecular target: Pantothenate synthetase (Mycobacterium tuberculosis (strain ATCC 25618 / H37Rv)) (UniProt P9WIL5)
Experiment: Coupled enzyme confirmation of inhibitors against recombinant Mtb PanC (AID 375);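 also: 0% = full reaction with vehicle and 100% = no enzyme background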
Details: coupled enzyme assay; at 10 µM, stronger effect = higher value

Chain of Pantothenate synthetase (Mycobacterium tuberculosis (strain ATCC 25618 / H37Rv)) (P9WIL5 whole entry, looked up): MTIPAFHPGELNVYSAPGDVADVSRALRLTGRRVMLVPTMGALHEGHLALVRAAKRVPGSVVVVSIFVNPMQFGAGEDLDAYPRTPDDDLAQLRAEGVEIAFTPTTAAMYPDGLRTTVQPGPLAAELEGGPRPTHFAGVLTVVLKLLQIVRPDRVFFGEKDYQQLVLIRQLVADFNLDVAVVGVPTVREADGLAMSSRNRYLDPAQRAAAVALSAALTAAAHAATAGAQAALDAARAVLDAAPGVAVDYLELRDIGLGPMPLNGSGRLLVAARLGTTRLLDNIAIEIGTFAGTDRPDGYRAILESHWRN

| SMILES | inhibition [%] |
| --- | --- |
| O=C1C2CCCN2C(c2ccccc2)N1c1ccc(Cl)cc1 (stereo not given) | 1 |
| CCOC(=O)c1sc2nc(NC(=O)COc3ccccc3)sc2c1C | 0 |
| CCCCN(CCCC)CCCNC(=O)CC1Oc2ccc(C)cc2NC1=O (stereo not given) | 3 |
| CC(C)(C)c1cc(NC(=O)c2cc(F)c(F)c(F)c2F)no1 | 0 |
| Cc1cc(=O)n2nc(N3CCCC(C(=O)N4CCN(C)CC4)C3)sc2n1 (stereo not given) | 1 |
| CCOc1nc(OCC)nc(N2CCC(C)CC2)n1 | 0 |
| O=C(Nc1ccc(F)cc1)NC1CCN(Cc2nnnn2Cc2ccco2)CC1 | 0 |
| CCn1cc(SCC(=O)NCC2CCCO2)c2ccccc21 (stereo not given) | 0 |
| O=C(CN1c2cccc3cccc(c23)S1(=O)=O)N1CCOCC1 | 0 |
| COc1c2occc2c(OC)c2c(=O)cc(C)oc12 | 8 |
| CCc1nnc(NC(=O)c2ccc(COc3ccc(C)cc3)o2)s1 | 1 |
| O=C(CSc1nnc2ccccn12)NCCN1C(=O)CSC1=O | 0 |
| O=C(Nc1ccc2nn(-c3ccccc3)nc2c1)c1ccc(Br)o1 | 0 |
| Cc1ccccc1CSc1nnc(C)c(=O)[nH]1 | 0 |
| CCOc1ccc(-c2nc(C#N)c(N3CCN(C)CC3)o2)cc1 | 2 |
| O=C1NC(Nc2ccccn2)(C(F)(F)F)C(=O)N1c1ccc(F)cc1 (stereo not given) | 0 |
| CCOc1cc2[nH]c(=S)n(CC3CCCO3)c(=O)c2cc1OCC (stereo not given) | 9 |
| CCSc1ccccc1C(=O)NCc1ccc(S(N)(=O)=O)cc1 | 0 |
| COc1ccc(CCn2c(C)cc(C(=O)CSc3nnnn3C)c2C)cc1 | 0 |
| Nc1nc2n(n1)C(c1c(F)cccc1Cl)CC(c1ccc(F)cc1)N2 (stereo not given) | 1 |

| SMILES | inhibition [%] |
| --- | --- |
| CC1CCc2nn(CC(=O)NCCCN3CCOCC3)cc2C1 (stereo not given) | 0 |
| COC(=O)c1ccc(C2NC(C(=O)O)CS2)cc1 (stereo not given) | 0 |
| Cc1ccc(C)c(NS(=O)(=O)c2ccc(NC(=O)c3ccco3)cc2)c1 | 0 |
| c1ccc(N2CCN(Cc3ccnc4ccccc34)CC2)cc1 | 2 |
| COc1cc(C(=O)Nc2cc(-c3ccccc3)[nH]n2)cc(OC)c1OC | 5 |
| Cc1cc(NC(=O)COC(=O)c2cccc(S(=O)(=O)N3CCOCC3)c2)no1 | 1 |
| CCCCSc1nc2c(cnn2-c2ccc(F)cc2)c(=O)[nH]1 | 0 |
| O=C1c2ccccc2C(Nc2ccc3nc(-c4cccnc4)[nH]c3c2)N1Cc1ccco1 (stereo not given) | 0 |
| CC(C)C(c1nnnn1C1CCCC1)N1CCN(C(=O)c2ccco2)CC1 (stereo not given) | 3 |
| COc1ccc(-c2nnc3ccc(SC(C(C)=O)C(C)=O)nn23)cc1OC | 2 |
| O=c1nc(N2CCCC2)nc(Nc2ccccc2)[nH]1 | 0 |
| CC(=O)NC(Cc1ccc(C)cc1)C(=O)NC1CCN(C(=O)c2cnccn2)CC1 (stereo not given) | 0 |
| COc1ccc(Cc2noc(-c3ccc(C)cc3)n2)cc1 | 0 |
| O=C(Nc1cnn(Cc2ccc(Cl)cc2Cl)c1)c1noc2c1CCCC2 | 4 |
| O=C(NCc1cccs1)c1cc2c(s1)-c1ccccc1OC2 | 0 |
| C=CCn1c(COc2ccc(CC)cc2)nnc1SC/C(O)=C(\C#N)c1nc2ccccc2[nH]1 | 5 |
| O=C(CSc1nnc(-c2cnccn2)n1Cc1ccco1)c1ccc(Cl)cc1 | 0 |
| O=S(=O)(NCc1cn2ccccc2n1)c1cc(F)ccc1F | 2 |
| COc1ccc(-n2c(Cc3cccn3C)nnc2SCC(=O)Nc2ccccc2)cc1 | 0 |
| COc1ccc(-c2nnc(-c3ccc(N)cc3)o2)cc1 | 4 |
